RGS7-Gao: human RGS7-Galphao interaction regulation | binding response (% of control), % at 10 µM | actives 0.35% (n = 220,000) | Multiplexed bead flow cytometry, RGS7-Galphao binding; actives lie on both sides | AID 1439; in the data active means binding response below about 49% or above about 150%; inconclusive means no clear call, values can overlap the other calls; inactive means in between;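 further: fluorescent Galphao held in activated GDP-AlF4 state binding bead-coupled RGS7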
Target sequence (P09471 whole entry, looked up): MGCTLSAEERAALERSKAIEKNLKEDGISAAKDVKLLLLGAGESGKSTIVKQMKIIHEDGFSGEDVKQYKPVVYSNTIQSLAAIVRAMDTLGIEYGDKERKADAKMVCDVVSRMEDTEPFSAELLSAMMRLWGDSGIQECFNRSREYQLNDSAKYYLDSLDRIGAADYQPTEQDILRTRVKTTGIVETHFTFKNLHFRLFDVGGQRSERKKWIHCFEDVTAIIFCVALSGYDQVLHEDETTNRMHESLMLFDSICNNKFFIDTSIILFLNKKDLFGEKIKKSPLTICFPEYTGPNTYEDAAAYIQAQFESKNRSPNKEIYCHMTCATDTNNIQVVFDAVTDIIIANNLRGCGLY
RGS8-Gao reg: human RGS8-Galphao interaction regulation; multiplexed bead flow cytometry, RGS8-Galphao binding; actives lie on both sides; actives 0.34% (n = 220,000); response (percent of control binding), % at 10 µM; in the data active means response below about 60% or above about 140%; inactive means in between;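 further: Galphao activated as the GDP aluminium fluoride complex binding bead-coupled RGS8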
RGS16-Gao HTS: modulates binding between human RGS16 and Galphao | bead-based flow cytometry RGS16-Galphao binding, fluorescence; actives lie on both sides | binding response (% of control), % at 10 µM | actives 0.38% (n = 220,000);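 further: Galphao activated by GDP with aluminum fluoride before binding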
GSH fluor: GSH bead compound fluorescence profile | GSH beads flow cytometry, compound fluorescence 488/530 nm; active compounds read high | fluorescence (KMESF) at 10 µM | actives 0.25% (n = 190,000) | AID 1776; in the data active means fluorescence above about 89;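 further: glutathione beads carrying GST-tagged Bcl family fusion proteins plus one bare bead set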
Avidin fluor: compound fluoresces at 488/530 nm on avidin beads; compound fluorescence 488/530 nm, flow cytometry; active compounds read high; fluorescence (KMESF) at 10 µM; actives 0.38% (n = 220,000); AID 1775; in the data active means fluorescence above about 47
RGS4-Gao reg: modulates binding of RGS4 to human Galphao | binding response (% of control), % at 10 µM | P09471 | actives 0.33% (n = 220,000) | Multiplexed bead flow cytometry; actives lie on both sides | AID 1415; in the data active means binding response below about 49% or above about 150%; inactive means in between;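 further: fluorescent Galphao activated with aluminum fluoride binding bead-coupled RGS4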
RGS4-Gao HTS: regulators of human RGS4-Galphao interaction. shares compounds with RGS16-Gao HTS. RGS4–Galpha-o binding response, % at 10 µM. multiplexed bead flow cytometry, RGS–Galpha-o binding. AID 1504. actives 99% (n = 1,600);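 further: fluorescently labeled Galpha-o bound to GDP with aluminium fluoride binding biotinylated RGS beads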
Avidin counter: interferes with biotinylated probe binding to avidin beads. inhibition, % at 10 µM. streptavidin beads, fluorescein-biotin binding, flow cytometry. 1,700 tested, under 10 active. shares compounds with RGS16-Gao HTS;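 active means inhibition above 50%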;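 further: median green fluorescence of gated singlet beads compared with DMSO control wells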
RGS8-Gao single: RGS8-Galphao interaction regulation, single point confirmation; binding response (% of control), % at 10 µM; shares compounds with RGS16-Gao HTS; bead-based flow cytometry RGS8-Galphao binding, fluorescence; actives lie on both sides; actives 3% (n = 1,700); in the data active means binding response below about 72% or above about 130%; inactive means in between;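 further: Galphao activated as GDP AlF4 complex before binding bead RGS8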
RGS7-Gao confirm: confirmation of regulators of human RGS7-Galphao interaction | shares compounds with RGS16-Gao HTS | bead-based flow cytometry RGS7-Galphao binding; actives lie on both sides | response (percent of control binding), % at 10 µM | actives 7.8% (n = 1,700); in the data active means response below about 75% or above about 130%; inactive means in between;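 further: fluorescent Galphao activated with GDP and aluminum fluoride binding bead-coupled RGS7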
RGS16-Gao single: confirmation of regulators of human RGS16-Galphao interaction; shares compounds with RGS16-Gao HTS; bead-based flow cytometry, RGS16-Galphao binding; actives lie on both sides; response (% of control binding), % at 10 µM; actives 4% (n = 1,700); in the data active means response below about 74% or above about 130%; inactive means in between;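 further: Galphao activated as the GDP aluminium fluoride complex binding bead-coupled RGS16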
RGS4-Gao confirm: RGS4-Galphao interaction regulation, single point confirmation; shares compounds with RGS16-Gao HTS; RGS4-Galphao binding, multiplexed bead flow cytometry; actives lie on both sides; binding response (% of control), % at 10 µM; actives 4% (n = 1,700); AID 1840; in the data active means binding response below about 74% or above about 130%; inactive means in between
RGS19-Gao conf: confirmation of regulators of human RGS19-Galphao interaction. shares compounds with RGS16-Gao HTS. bead-based flow cytometry RGS19-Galphao binding; actives lie on both sides. response (percent of control binding), % at 10 µM. actives 5% (n = 1,700). AID 1841; in the data active means response below about 50% or above about 160%; inactive means in between
Target sequence (P09471 whole entry, looked up): as above
Target sequence (P49795 whole entry, looked up): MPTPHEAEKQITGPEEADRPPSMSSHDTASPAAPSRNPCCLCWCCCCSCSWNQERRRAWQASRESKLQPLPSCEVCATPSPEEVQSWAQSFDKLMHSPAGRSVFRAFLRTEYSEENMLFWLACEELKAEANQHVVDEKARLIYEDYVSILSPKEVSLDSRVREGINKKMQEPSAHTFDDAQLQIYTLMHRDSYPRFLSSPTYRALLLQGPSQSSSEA
Large screens that a line does not name were inactive (follow-up assays come after a bar, where shown); [ ] = dose if it differs, or a comment. This is a sample that favours compounds with a hit; in the whole collection about 1.2% have one here. Unless noted, how the calls were made is not given here.

COCCCNC(=O)c1c(NC(=O)C2COc3ccccc3O2)sc2c1CCCC2 (configuration not stated)	none
COCc1cc(=O)[nH]c(-c2ccccc2OC(F)(F)F)n1	RGS7-Gao inconclusive (no result: GSH fluor)
CCCCOc1ccc(S(=O)(=O)Nc2cc(OC)ccc2OC)cc1	none (no result: RGS7-Gao, RGS8-Gao reg, RGS16-Gao HTS, Avidin fluor, RGS4-Gao reg) | Avidin counter inactive | RGS8-Gao single inactive | RGS7-Gao confirm inactive | RGS16-Gao single inactive | RGS4-Gao confirm inactive | RGS19-Gao conf inactive
CCOc1cc(-c2nnc(-c3ccco3)o2)cc(OCC)c1OCC	RGS7-Gao 156.1[activator], Avidin fluor 194 | RGS4-Gao HTS 119.4 | Avidin counter inactive | RGS8-Gao single inactive | RGS7-Gao confirm inactive | RGS16-Gao single inactive | RGS4-Gao confirm inactive | RGS19-Gao conf inactive
O=C(O)CCc1nn2c3ccccc3n(Cc3ccccc3F)c2nc1=O	none
NS(=O)(=O)c1ccc(NC(=O)COC(=O)c2ccc([N+](=O)[O-])s2)cc1	RGS7-Gao inconclusive (no result: GSH fluor)
O=C(NCCCn1ccnc1)c1cc(S(=O)(=O)N2CCOCC2)ccc1F	none
CC(=O)NC(C)c1ccc(Cl)c(Cl)c1 (configuration not stated)	RGS8-Gao reg 156[activator] | RGS4-Gao HTS 139
CC(=O)NCCc1c[nH]c2ccc(OCC(O)CNC(C)(C)C)cc12 (configuration not stated)	RGS7-Gao inconclusive (no result: GSH fluor)
N#CC1=C(N)N(c2ccccc2)C2=C(C(=O)CCC2)C1c1ccsc1 (configuration not stated)	RGS16-Gao HTS 16 | RGS4-Gao HTS 96 | Avidin counter inactive | RGS8-Gao single inactive | RGS7-Gao confirm inactive | RGS16-Gao single inactive | RGS4-Gao confirm inactive | RGS19-Gao conf inactive
CCCCc1ccc(NC(=O)CN2NS(=O)(=O)c3ccccc3C2=O)cc1	RGS16-Gao HTS -6.9 | RGS4-Gao HTS 87
Cc1cc(C)cc(NC(=O)Nc2ccc(Cl)cn2)c1	none
Cc1ccc(-c2csc3nnc(SCC(=O)Nc4nsc(-c5ccccc5)n4)n23)cc1	none (no result: RGS7-Gao, RGS8-Gao reg, RGS16-Gao HTS, Avidin fluor, RGS4-Gao reg) | Avidin counter inactive | RGS8-Gao single inactive | RGS7-Gao confirm inactive | RGS16-Gao single inactive | RGS4-Gao confirm inactive | RGS19-Gao conf inactive
Cc1ccc(OCc2nnc(SCCN3CCOCC3)n2C)cc1	none
C=CCc1cccc(/C=N/NC(=O)c2ccccc2Br)c1O	RGS7-Gao 25, RGS8-Gao reg 31, RGS16-Gao HTS 23, RGS4-Gao reg 34 | Avidin counter inactive | RGS8-Gao single inactive | RGS7-Gao confirm inactive | RGS16-Gao single inactive | RGS4-Gao confirm inactive | RGS19-Gao conf inactive
CCOP(=O)(OCC)C(Nc1ccc(F)cc1)c1ccccc1 (configuration not stated)	none (no result: RGS7-Gao, RGS8-Gao reg, RGS16-Gao HTS, GSH fluor, Avidin fluor) | Avidin counter inactive | RGS8-Gao single inactive | RGS7-Gao confirm inactive | RGS16-Gao single inactive | RGS4-Gao confirm inactive | RGS19-Gao conf inactive
O=P(CCO)(c1ccccc1)c1ccccc1	RGS7-Gao 166[activator] | RGS4-Gao HTS 104 | Avidin counter inactive | RGS8-Gao single inactive | RGS7-Gao confirm inactive | RGS16-Gao single inactive | RGS4-Gao confirm inactive | RGS19-Gao conf inactive
CCn1c(Sc2nc(C)nc3scc(-c4cccs4)c23)n[nH]c1=O	none (no result: RGS7-Gao, RGS8-Gao reg, RGS16-Gao HTS, Avidin fluor, RGS4-Gao reg) | Avidin counter inactive | RGS8-Gao single inactive | RGS7-Gao confirm inactive | RGS16-Gao single inactive | RGS4-Gao confirm inactive | RGS19-Gao conf inactive
Cc1ccc(-c2nn(CC(=O)N3CCOCC3)c(=O)c3ccccc23)cc1S(=O)(=O)N(C)C	RGS7-Gao inconclusive, Avidin fluor 62, RGS4-Gao reg 163[activator] (no result: GSH fluor) | Avidin counter inactive | RGS8-Gao single inactive | RGS7-Gao confirm inactive | RGS16-Gao single inactive | RGS4-Gao confirm inactive | RGS19-Gao conf inactive
Cc1ccc(C(=O)NC2CCc3ccccc3C2=O)cc1 (configuration not stated)	none
CCCOC(=S)NC(=O)c1sc2ccccc2c1Cl	none (no result: RGS7-Gao, RGS8-Gao reg, RGS16-Gao HTS, Avidin fluor, RGS4-Gao reg) | Avidin counter inactive | RGS8-Gao single inactive | RGS7-Gao confirm inactive | RGS16-Gao single inactive | RGS4-Gao confirm inactive | RGS19-Gao conf inactive
N=C1C(c2ccccc2)=C(O)CN1CCCO	none
O=C(CN1CCN(Cc2ccccc2F)C1=O)NCCc1ccc(Cl)cc1	RGS7-Gao 158.7[activator], Avidin fluor 60 | RGS4-Gao HTS 106.7 | Avidin counter inactive | RGS8-Gao single inactive | RGS7-Gao confirm inactive | RGS16-Gao single inactive | RGS4-Gao confirm inactive | RGS19-Gao conf inactive
CCCCN(CCCC)CCCNC(=O)c1ccc2nc(-c3ccccc3NC(C)=O)c(=O)[nH]c2c1	none
CCOC(=O)C1=C(N)OC2=C(C(=O)CCC2)C1c1ccccc1OCC (configuration not stated)	RGS7-Gao 295.8[activator], Avidin fluor 172 | RGS4-Gao HTS 134.6 | Avidin counter inactive | RGS8-Gao single inactive | RGS7-Gao confirm inactive | RGS16-Gao single inactive | RGS4-Gao confirm inactive | RGS19-Gao conf inactive
COc1ccc(N(CC(=O)NCc2cccs2)S(=O)(=O)c2c(C)n[nH]c2C)cc1	RGS8-Gao reg 58.2, RGS16-Gao HTS 14.5 | RGS4-Gao HTS 75.3
N#CC(C#N)=C1C=C2C=C(N3CCCCC3)CCC2CC1 (configuration not stated)	RGS7-Gao 186.1[activator], GSH fluor 99, Avidin fluor 84, RGS4-Gao reg 161.5[activator] | Avidin counter inactive | RGS8-Gao single inactive | RGS7-Gao confirm 136.8[activator] | RGS16-Gao single inactive | RGS4-Gao confirm inactive | RGS19-Gao conf 190.5[activator]
O=C(COC(=O)c1cccc(C(=O)OCC(=O)NC2CC2)n1)NC1CC1	RGS7-Gao inconclusive
COc1c(C(=O)NNC(=O)c2ccccc2)csc1Br	RGS7-Gao inconclusive (no result: GSH fluor)
Cc1cccc(-n2cnc3c(sc4nc(N5CCOCC5)c5c(c43)CCCC5)c2=O)c1	RGS7-Gao inconclusive (no result: GSH fluor)
